# In the library only some 27% were active in any assay of this set; here they are far more common.
# Cav32 inh: blocks human Cav3.2 T-type calcium channel. B-score at 10 µM. Cav3.2-expressing cells, Fluo-4 calcium fluorescence FDSS; hits give low values. 100,000 compounds, 4% hits. O95180. AID 449739;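 active = single-dose well whose peak fluorescence ratio is a statistical outlier from its plate by either plate-standardised score or position-corrected B-score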
# CYP2C19 inh: blocks human cytochrome P450 2C19 | 96,000 compounds, 21% hits | CYP2C19 Supersomes, luciferin-H EGE luminescence, 30 min | P33261 | inhibition, % at 5 µM;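 active = CYP2C19 inhibition above a set limit at 5 µM in the primary screen, cut at about 50% in these data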;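 also: plate controls were negative control wells for no effect and 2.5 mM tranylcypromine positive control for full effect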
# CYP2C9 act: activators of human CYP2C9. 96,000 compounds, 1.4% hits. activation factor at 5 µM. recombinant CYP2C9, luciferin-H conversion, luminescence; hits give high values; factor 1 = untreated enzyme, 0 = blocked;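 active = activation factor of 2 or more for CYP2C9 at a 5 µM dose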;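 also: 0 = sulfaphenazole-blocked wells and 1 = vehicle-only wells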
# Target sequence (P11712 whole entry, looked up): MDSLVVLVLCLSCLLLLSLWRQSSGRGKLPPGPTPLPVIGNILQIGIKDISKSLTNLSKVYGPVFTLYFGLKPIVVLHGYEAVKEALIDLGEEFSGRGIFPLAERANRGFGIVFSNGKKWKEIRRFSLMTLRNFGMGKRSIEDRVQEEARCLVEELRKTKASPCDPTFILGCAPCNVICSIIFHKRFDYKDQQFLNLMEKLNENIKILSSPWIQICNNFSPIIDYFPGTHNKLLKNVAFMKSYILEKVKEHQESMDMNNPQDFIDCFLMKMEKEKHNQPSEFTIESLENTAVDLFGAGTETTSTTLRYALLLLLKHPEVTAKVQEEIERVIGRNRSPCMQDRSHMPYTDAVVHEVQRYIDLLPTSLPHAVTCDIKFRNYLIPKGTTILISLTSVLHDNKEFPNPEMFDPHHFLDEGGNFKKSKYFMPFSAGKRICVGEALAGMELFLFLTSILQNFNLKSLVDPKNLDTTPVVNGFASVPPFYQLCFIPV
# CYP2C9 inh: human CYP2C9 inhibition | CYP2C9 Supersomes, luciferin-H conversion, luminescence | AID 777 | inhibition, % at 5 µM | 96,000 compounds, 20% hits;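 active = blocking of liver enzyme CYP2C9 beyond about 50% at 5 µM, limit read from the data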
# CYP2C19 act: activators of human cytochrome P450 2C19; 96,000 tested, under 10 active; AID 1025; P33261; activation factor at 5 µM; recombinant CYP2C19, luciferin-H EGE luminescence; hits give high values; 0 = fully inhibited enzyme, 1 = untreated enzyme;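 active = activation factor of at least 2 at 5 µM in the primary screen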;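 also: 0 = wells with 2.5 mM tranylcypromine and 1 = vehicle-only wells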
# Starred values were filed as active, the others as inactive; i = inactive; x = not tested or not shown.
SMILES,Cav32 inh,CYP2C19 inh,CYP2C9 act,CYP2C9 inh,CYP2C19 act
O=C(COc1ccccc1Cl)NCc1ccncc1,0.88,94*,0.2,78*,0.1
CCCn1nnnc1NCc1ccccc1OCc1ccc(F)cc1,-2.7,88*,0.1,89*,0.1
CCCCS(=O)(=O)NC1=NCN(CCOC(=O)c2ccccc2)CN1,0.53,x,x,x,x
COCCNC(=O)C1CC(c2cccc(F)c2)=NO1 (stereo not given),0.044,x,x,x,x
CC(=O)Nc1cccc(Oc2cc(C#N)c(C#N)cc2N2CCCCCC2)c1,-1.9,96*,0,100*,0
CC(=O)Nc1cccc(NC(=O)c2c(-c3ccccc3Cl)noc2C)c1,0.2,26,0.8,21,0.7
Cc1ccccc1CNc1ccc(C(CC(N)=O)NC(=O)c2ccccc2)cc1[N+](=O)[O-] (stereo not given),0.45,x,x,x,x
CCOc1ccc(N(CC(=O)Nc2ccccc2C)S(=O)(=O)c2c(C)noc2C)cc1,-2.6,87*,0.5,48,0.1
CN(C)S(=O)(=O)c1cccc(C(=O)OCC(=O)NCc2ccccc2)c1,0.45,-7,1,3,1.1
CS(=O)(=O)N1CCCC(C(=O)NCCCN2CCOCC2)C1 (stereo not given),1.3,-2,1,-1,1
Cn1cc(C(=O)c2ccc(Cl)cc2Cl)cc1C(=O)N/N=C(\N)COc1ccc(Cl)cc1Cl,x,37,0.1,86*,0.6
CC12COC3(C(=O)Nc4nccs4)CC1CCC32C (stereo not given),0.53,60*,1,5,0.4
CCN1CCN(C(=O)c2cc3nc(-c4ccccc4)cc(C(F)(F)F)n3n2)CC1,1.1,14,1,3,0.9
Cc1ccc(NC(=S)N2CCC(N(C)CC3CCCO3)CC2)c(C)c1 (stereo not given),0.38,-7,1.1,-6,1.1
Cc1ccc(-c2nnn(CC(=O)N(Cc3ccccc3F)C(C(=O)NC3CCCC3)c3ccncc3)n2)o1 (stereo not given),1.3,x,x,x,x
Clc1ccc(SCCCCn2cncn2)cc1,-0.082,98*,0.2,76*,0
COC(=O)NCc1ccc2c(c1)OCO2,-0.057,-2,1.2,-15,1
CN(C)CC(O)COc1cc2ccccc2cc1C(=O)N1CCCCC1 (stereo not given),1.3,7,0.9,14,0.9
CC(OC(=O)c1cccs1)C(=O)NCc1ccccc1 (stereo not given),1.5,98*,0.2,77*,0
COc1ccc(N(C(=O)c2ccc(Cl)cc2)C2=CC3CCC(C2)N3C)cc1 (stereo not given),1.2,3,0.8,23,1
CCOc1cc(C2NC(=O)NC(C)=C2C(C)=O)cc(Cl)c1OCC(=O)O (stereo not given),x,-1,0.9,13,1
CCOc1ccccc1C(=O)NC(CO)C(=O)O (stereo not given),1.4,-5,1.1,-6,1
CN(C)C(=O)c1ccccc1Sc1cc(Cl)ccc1Cl,x,75*,1.1,-10,0.2
O=S(=O)(NCC(c1cccnc1)N1CCN(c2ccccc2)CC1)c1cccs1 (stereo not given),-0.0064,92*,0.3,71*,0.1
CC(C)OC(=O)CSc1nnc(SCc2cccc3ccccc23)s1,-1.3,71*,0.8,18,0.3
SMILES,Cav32 inh,CYP2C19 inh,CYP2C9 act,CYP2C9 inh,CYP2C19 act
O=C(COc1ccc(/C=N/NC(=O)c2cc3ccccc3o2)cc1Br)Nc1ccccc1,0.093,11,0.6,43,0.9
C[C@@H]1C[C@H]2[C@@H]3C[C@H](F)C4=CC(=O)C(Cl)=C[C@]4(C)[C@@]3(F)[C@@H](O)C[C@]2(C)[C@@]1(O)C(=O)CO,-0.79,x,x,x,x
O=C(NCCN1CCCCC1)Nc1ccc(F)c(Cl)c1,-0.13,0,1.1,-9,1
COc1ccc(-c2nc(CS(=O)CC(=O)NCc3cccnc3)c(C)o2)cc1 (stereo not given),1.2,48,0.4,62*,0.5
O=Cc1ccc(Sc2nnc(-c3ccccc3)o2)c([N+](=O)[O-])c1,1.2,27,0.9,13,0.7
C#CCOC(=O)c1ccc(-n2cncn2)nc1,-0.052,82*,0.7,33,0.2
CC1CCCN(c2nc3c(c(=O)[nH]c(=O)n3C)n2CCSc2ncccn2)C1 (stereo not given),0.41,x,x,x,x
O=C(O)C1=C[C@@H](C2CCCCC2)C[C@@H](OCCCCO)O1,0.14,x,x,x,x
COc1cccc(NC(=O)C(C#N)Cc2ccncc2)c1 (stereo not given),0.43,100*,0.2,77*,0
O=C(NCC1CCCO1)C1CCCN(S(=O)(=O)c2cccc3nsnc23)C1 (stereo not given),-0.17,-5,1.2,-25,1.1
Nc1nc2c(s1)C(=O)CC(c1ccccc1)C2 (stereo not given),1.6,31,0.8,20,0.7
CCN(CC)S(=O)(=O)c1ccc(-n2cnnn2)c(C)c1,0.066,36,1,4,0.6
O=C(Nc1ccccc1)C(=O)Nc1ccccn1,-0.18,30,0.8,22,0.7
Cc1ccc(CC2CC(=O)N(c3ccc(Cl)cn3)C2=O)cc1 (stereo not given),-0.053,58*,0.6,39,0.4
O=C(c1ccccc1CCc1ccccc1)N1CCOCC1,-0.053,40,1.1,-11,0.6
O=[N+]([O-])c1ccc(S(=O)(=O)NCCc2cn3ccccc3n2)cc1,-0.056,x,x,x,x
CC(/C=N/NC(=O)c1cc(-c2ccc(Cl)cc2)nc2ccccc12)=C\c1ccco1,-2.5,5,0.1,89*,1
Cc1ccc(C(=O)C(C)OC(=O)c2n[nH]c(=O)c3ccccc23)cc1 (stereo not given),-0.077,68*,0.2,84*,0.3
CC(=O)/C(=N\Nc1ccc(C)cc1)N1CCOCC1,-0.71,80*,0.6,36,0.2
O=C(CSc1nnc(-c2ccncc2)n1CC1CCCO1)Nc1nccs1 (stereo not given),-1.6,x,x,x,x
CC(=O)Nc1cccc(C(=O)/C=C/c2ccco2)c1,-1.7,47,2.3*,-126,0.5
Cc1ccc(S(=O)(=O)N(C)CC(O)Cn2c3ccccc3c3ccccc32)cc1 (stereo not given),-0.41,44,0.1,88*,0.6
Cc1cc(-c2c(C)[nH]n(-c3ccc(Cl)cc3)c2=O)n(-c2ccc(Cl)cc2)n1,0.4,8,0.4,60*,0.9
O=c1c2ccccc2nc(SCc2cc(F)cc3c2OCOC3)n1Cc1ccco1,-6*,30,0.6,40,0.7
COc1ccc(/C=C(/C#N)C(=O)Nc2cccc(C)c2C)cc1C(=O)O,-0.67,58*,0.8,16,0.4
O=C(CNC(=O)c1cccs1)NCCN1CCN(c2ccccc2F)CC1,x,14,0.9,9,0.9
CCOC(=O)c1c(C2CCN(C(=O)OCC)CC2)nc2ccccn12,0.95,34,0.3,72*,0.7
